The source of these data is PMC7862700, “An all-to-all approach to the identification of sequence-specific readers for epigenetic DNA modifications on cytosine”.

Assay in all cases: DAPPL (digital affinity profiling via proximity ligation, sequencing); 10 mM Tris-HCl pH 7.5, 50 mM NaCl, 1 mM DTT, 4% glycerol, room temperature, 30 min; GST-TFs on glutathione beads, 16-mer random dsDNA library, 0.1% formaldehyde crosslink after washing; high values mean tight binding
What all share (conditions): protein: recombinant; tags: N-terminal GST; dsDNA, one strand shown

One experiment deals with T1, FLI1 (Homo sapiens, UniProt Q01543 1-452).
T1 sequence: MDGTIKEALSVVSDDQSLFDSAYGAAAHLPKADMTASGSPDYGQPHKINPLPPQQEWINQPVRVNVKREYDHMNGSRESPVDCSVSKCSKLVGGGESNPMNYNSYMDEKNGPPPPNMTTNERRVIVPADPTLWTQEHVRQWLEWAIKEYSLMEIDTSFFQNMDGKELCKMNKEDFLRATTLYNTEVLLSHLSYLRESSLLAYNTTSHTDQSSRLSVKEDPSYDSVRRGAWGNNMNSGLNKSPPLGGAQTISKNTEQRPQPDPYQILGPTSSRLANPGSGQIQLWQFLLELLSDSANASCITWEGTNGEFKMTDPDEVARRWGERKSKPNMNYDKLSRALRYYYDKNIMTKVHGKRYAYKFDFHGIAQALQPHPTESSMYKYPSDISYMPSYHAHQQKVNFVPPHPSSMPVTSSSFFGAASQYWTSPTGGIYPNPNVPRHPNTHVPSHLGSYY
The method, boiled down: (§1)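 After expression in yeast as GST fusions, human transcription factors were bound to glutathione beads, DNA-barcoded and mixed with a tag-only sample. The pools were incubated with 200 nmole of a 16-mer random double-stranded DNA library in Tris/NaCl/DTT/glycerol buffer (30 min, room temperature), washed and crosslinked with 0.1% formaldehyde. Proximity ligation with BsaI/T4 ligase ran for 1 h at 37 °C, before PCR amplification and sequencing on an Illumina NextSeq500. Binding signal is a hexamer's read frequency for a factor divided by its frequency for the tag-only sample.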

The next experiment has as its target T2, ELK1 (Homo sapiens, UniProt P19419 1-428).
T2 sequence: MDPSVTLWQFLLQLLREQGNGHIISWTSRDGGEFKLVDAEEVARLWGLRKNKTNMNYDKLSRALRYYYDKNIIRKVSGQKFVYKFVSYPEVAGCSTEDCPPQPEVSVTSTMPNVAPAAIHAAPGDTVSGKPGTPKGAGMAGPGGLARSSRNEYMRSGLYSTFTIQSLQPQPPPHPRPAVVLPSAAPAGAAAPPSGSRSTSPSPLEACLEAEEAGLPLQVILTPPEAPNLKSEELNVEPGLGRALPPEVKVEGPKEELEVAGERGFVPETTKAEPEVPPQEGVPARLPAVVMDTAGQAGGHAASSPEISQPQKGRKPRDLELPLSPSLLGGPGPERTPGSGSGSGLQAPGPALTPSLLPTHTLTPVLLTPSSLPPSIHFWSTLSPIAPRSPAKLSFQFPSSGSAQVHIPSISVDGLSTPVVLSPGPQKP
In outline:
as §1

The target in another experiment is T3, GABPA (Homo sapiens, UniProt Q06546 1-454).
T3 sequence: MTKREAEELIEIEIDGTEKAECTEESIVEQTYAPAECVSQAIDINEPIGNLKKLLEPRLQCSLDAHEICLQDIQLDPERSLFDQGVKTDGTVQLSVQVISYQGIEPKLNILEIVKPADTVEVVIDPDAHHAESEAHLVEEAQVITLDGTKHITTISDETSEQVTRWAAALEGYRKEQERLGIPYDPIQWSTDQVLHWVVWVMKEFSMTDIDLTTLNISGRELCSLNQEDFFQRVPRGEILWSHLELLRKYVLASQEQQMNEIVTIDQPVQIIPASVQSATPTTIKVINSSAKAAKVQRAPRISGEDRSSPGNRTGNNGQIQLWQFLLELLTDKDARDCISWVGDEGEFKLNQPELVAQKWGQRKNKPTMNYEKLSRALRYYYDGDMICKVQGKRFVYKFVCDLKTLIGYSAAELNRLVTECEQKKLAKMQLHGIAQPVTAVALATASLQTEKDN
The method, boiled down: as §1

The next experiment deals with T4, ERG (Homo sapiens, UniProt P11308 1-479).
T4 sequence: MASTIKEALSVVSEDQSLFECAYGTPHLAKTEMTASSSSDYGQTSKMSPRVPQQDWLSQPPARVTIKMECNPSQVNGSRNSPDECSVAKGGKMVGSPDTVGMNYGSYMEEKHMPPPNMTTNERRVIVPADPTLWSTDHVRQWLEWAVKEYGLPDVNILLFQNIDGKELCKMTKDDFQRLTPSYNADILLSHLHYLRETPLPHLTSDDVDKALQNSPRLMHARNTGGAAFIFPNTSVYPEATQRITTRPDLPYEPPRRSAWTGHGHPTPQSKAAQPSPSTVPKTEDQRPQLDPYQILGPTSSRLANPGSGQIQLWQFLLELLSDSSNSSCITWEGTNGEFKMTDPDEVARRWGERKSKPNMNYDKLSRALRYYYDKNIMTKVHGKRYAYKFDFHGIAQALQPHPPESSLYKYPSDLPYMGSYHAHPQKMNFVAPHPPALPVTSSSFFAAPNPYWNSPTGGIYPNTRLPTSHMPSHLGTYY
In outline: as §1

The target in a further experiment is ELF1 (Homo sapiens, UniProt P32519 1-619). In outline: as §1
ELF1, sequence (P32519 whole entry): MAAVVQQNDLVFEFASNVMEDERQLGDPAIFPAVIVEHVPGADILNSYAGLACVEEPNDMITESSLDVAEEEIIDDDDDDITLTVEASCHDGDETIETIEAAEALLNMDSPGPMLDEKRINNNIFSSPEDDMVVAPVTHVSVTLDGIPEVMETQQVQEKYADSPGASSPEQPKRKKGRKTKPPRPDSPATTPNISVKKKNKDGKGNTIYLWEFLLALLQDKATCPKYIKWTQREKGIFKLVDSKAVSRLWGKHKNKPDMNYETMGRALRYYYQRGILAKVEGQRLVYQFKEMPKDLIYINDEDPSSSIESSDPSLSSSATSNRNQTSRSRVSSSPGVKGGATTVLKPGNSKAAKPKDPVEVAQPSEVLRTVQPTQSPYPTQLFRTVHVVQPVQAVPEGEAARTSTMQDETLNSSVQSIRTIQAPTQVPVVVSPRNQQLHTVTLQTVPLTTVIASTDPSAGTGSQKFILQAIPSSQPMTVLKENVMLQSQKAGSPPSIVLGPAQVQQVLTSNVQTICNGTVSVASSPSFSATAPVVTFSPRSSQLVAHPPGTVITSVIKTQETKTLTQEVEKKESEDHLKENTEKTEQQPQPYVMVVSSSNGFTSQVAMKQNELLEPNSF
A further experiment concerns the target T5, EHF (Homo sapiens, UniProt Q9NZC4 1-300).
T5 sequence: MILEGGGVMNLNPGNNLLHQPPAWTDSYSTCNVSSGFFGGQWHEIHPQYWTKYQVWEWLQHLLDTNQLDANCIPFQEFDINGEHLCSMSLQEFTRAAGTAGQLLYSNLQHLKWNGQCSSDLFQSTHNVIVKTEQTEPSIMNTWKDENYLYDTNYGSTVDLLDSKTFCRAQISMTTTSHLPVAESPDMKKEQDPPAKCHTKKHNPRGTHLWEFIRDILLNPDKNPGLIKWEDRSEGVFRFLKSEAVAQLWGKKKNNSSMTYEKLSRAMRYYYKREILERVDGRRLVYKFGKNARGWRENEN
In outline:
as §1

A further experiment concerns the target SPI1 (Homo sapiens, UniProt P17947 1-270). The method, boiled down:
as §1

Another experiment addresses SPIB (Homo sapiens, UniProt Q01892 1-262). The method, boiled down:
as §1

The next experiment addresses T6, ELK3 (Homo sapiens, UniProt P41970 1-407).
T6 sequence: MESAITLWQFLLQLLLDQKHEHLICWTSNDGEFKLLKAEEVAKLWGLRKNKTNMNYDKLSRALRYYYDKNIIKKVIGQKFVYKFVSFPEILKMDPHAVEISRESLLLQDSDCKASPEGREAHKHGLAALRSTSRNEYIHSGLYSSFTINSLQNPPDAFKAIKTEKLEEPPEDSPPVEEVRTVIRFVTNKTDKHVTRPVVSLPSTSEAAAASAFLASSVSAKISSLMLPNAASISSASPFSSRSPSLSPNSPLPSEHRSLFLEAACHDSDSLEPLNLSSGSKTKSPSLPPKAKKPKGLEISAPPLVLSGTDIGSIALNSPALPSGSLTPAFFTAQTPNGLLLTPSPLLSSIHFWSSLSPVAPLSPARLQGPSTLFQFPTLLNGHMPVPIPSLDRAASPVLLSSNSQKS
The method, boiled down: as §1

SPIB, sequence (Q01892 whole entry): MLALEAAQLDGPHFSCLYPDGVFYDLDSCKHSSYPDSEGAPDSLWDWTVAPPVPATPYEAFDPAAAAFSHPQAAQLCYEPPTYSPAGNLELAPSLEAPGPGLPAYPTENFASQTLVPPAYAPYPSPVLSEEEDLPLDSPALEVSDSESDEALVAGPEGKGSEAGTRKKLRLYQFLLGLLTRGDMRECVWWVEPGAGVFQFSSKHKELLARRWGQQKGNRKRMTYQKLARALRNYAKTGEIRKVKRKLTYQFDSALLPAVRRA

As for TACCCG, the binding signal is 1.42 fold enrichment (6-mer frequency, TF over GST control) with FLI1; 1.35 fold enrichment (6-mer frequency, TF over GST control) with ELK1; 1.51 fold enrichment (6-mer frequency, TF over GST control) with GABPA; 1.57 fold enrichment (6-mer frequency, TF over GST control) with ERG; 1.52 fold enrichment (6-mer frequency, TF over GST control) with ELF1; 1.58 fold enrichment (6-mer frequency, TF over GST control) in the experiment with EHF. The binding signal with SPI1 is 1.42 fold enrichment (6-mer frequency, TF over GST control); with SPIB, 1.52 fold enrichment (6-mer frequency, TF over GST control); with ELK3, 1.37 fold enrichment (6-mer frequency, TF over GST control).

In the case of CACGCT, the binding signal with FLI1 was 1.42 fold enrichment (6-mer frequency, TF over GST control); with ELK1 it was 1.36 fold enrichment (6-mer frequency, TF over GST control); with GABPA, 1.36 fold enrichment (6-mer frequency, TF over GST control); with ERG it was 1.4 fold enrichment (6-mer frequency, TF over GST control); with ELF1, 1.34 fold enrichment (6-mer frequency, TF over GST control); with EHF, 1.44 fold enrichment (6-mer frequency, TF over GST control). Also, the binding signal is 1.33 fold enrichment (6-mer frequency, TF over GST control) with SPI1; 1.37 fold enrichment (6-mer frequency, TF over GST control) with SPIB; 1.35 fold enrichment (6-mer frequency, TF over GST control) in the experiment with ELK3.

On to ATTATG, for which the binding signal was 1.3 fold enrichment (6-mer frequency, TF over GST control) in the experiment with FLI1; 1.18 fold enrichment (6-mer frequency, TF over GST control) in the experiment with ELK1; 1.16 fold enrichment (6-mer frequency, TF over GST control) with GABPA; 1.2 fold enrichment (6-mer frequency, TF over GST control) with ERG; 1.2 fold enrichment (6-mer frequency, TF over GST control) with ELF1; 1.25 fold enrichment (6-mer frequency, TF over GST control) in the experiment with EHF. Moreover, the binding signal was 1.25 fold enrichment (6-mer frequency, TF over GST control) with SPI1; 1.25 fold enrichment (6-mer frequency, TF over GST control) with SPIB; 1.17 fold enrichment (6-mer frequency, TF over GST control) with ELK3.

In the case of TTTTCC, the binding signal with FLI1 was 1.9 fold enrichment (6-mer frequency, TF over GST control); with ELK1 it was 1.68 fold enrichment (6-mer frequency, TF over GST control); in the experiment with GABPA it was 1.71 fold enrichment (6-mer frequency, TF over GST control); in the experiment with ERG it was 1.76 fold enrichment (6-mer frequency, TF over GST control); with ELF1, 1.6 fold enrichment (6-mer frequency, TF over GST control); in the experiment with EHF, 1.76 fold enrichment (6-mer frequency, TF over GST control). The binding signal in the experiment with SPI1 is 1.75 fold enrichment (6-mer frequency, TF over GST control); in the experiment with SPIB, 1.79 fold enrichment (6-mer frequency, TF over GST control); with ELK3, 1.82 fold enrichment (6-mer frequency, TF over GST control).

Take TCTGAT: the binding signal with FLI1 is 1.15 fold enrichment (6-mer frequency, TF over GST control); in the experiment with ELK1 it was 1.21 fold enrichment (6-mer frequency, TF over GST control); with GABPA, 1.29 fold enrichment (6-mer frequency, TF over GST control); with ERG, 1.1 fold enrichment (6-mer frequency, TF over GST control); in the experiment with ELF1, 1.27 fold enrichment (6-mer frequency, TF over GST control); with EHF it was 1.25 fold enrichment (6-mer frequency, TF over GST control). In addition, the binding signal with SPI1 was 1.11 fold enrichment (6-mer frequency, TF over GST control); with SPIB, 1.31 fold enrichment (6-mer frequency, TF over GST control); with ELK3 it was 1.14 fold enrichment (6-mer frequency, TF over GST control).

For the sequence CTCACG, the binding signal is 1.36 fold enrichment (6-mer frequency, TF over GST control) with FLI1; 1.33 fold enrichment (6-mer frequency, TF over GST control) in the experiment with ELK1; 1.33 fold enrichment (6-mer frequency, TF over GST control) with GABPA; 1.33 fold enrichment (6-mer frequency, TF over GST control) in the experiment with ERG; 1.25 fold enrichment (6-mer frequency, TF over GST control) with ELF1; 1.31 fold enrichment (6-mer frequency, TF over GST control) with EHF. In addition, the binding signal is 1.22 fold enrichment (6-mer frequency, TF over GST control) in the experiment with SPI1; 1.32 fold enrichment (6-mer frequency, TF over GST control) with SPIB; 1.41 fold enrichment (6-mer frequency, TF over GST control) with ELK3.

AATATG: the binding signal was 1.12 fold enrichment (6-mer frequency, TF over GST control) in the experiment with FLI1; 1.13 fold enrichment (6-mer frequency, TF over GST control) in the experiment with ELK1; 1.15 fold enrichment (6-mer frequency, TF over GST control) with GABPA; 1.15 fold enrichment (6-mer frequency, TF over GST control) in the experiment with ERG; 1.17 fold enrichment (6-mer frequency, TF over GST control) in the experiment with ELF1; 1.09 fold enrichment (6-mer frequency, TF over GST control) with EHF. Moreover, the binding signal in the experiment with SPI1 is 1.15 fold enrichment (6-mer frequency, TF over GST control); with SPIB it was 1.19 fold enrichment (6-mer frequency, TF over GST control); with ELK3, 1.19 fold enrichment (6-mer frequency, TF over GST control).
